Source: the supplement of paper PMC13380429

System: Vero E6 infected with SARS-CoV-2
Assay: inhibition of SARS-CoV-2 cytopathic effect; higher = more antiviral protection, active = above 15
Details: 48 h

Measured: inhibition of SARS-CoV-2 cytopathic effect

O=C(O)C[CH2][Ge](=[O])[O][Ge](=[O])[CH2]CC(=O)O [propagermanium]
inactive: 1 nM -0.42% | 8.33 nM 1.44% | 100 nM 3.85% | 833.33 nM -0.73% | 10000 nM -2.33%

C=CC(=O)Nc1cc(Nc2nccc(-c3c[nH]c4ccccc34)n2)c(OC)cc1N(C)CCN(C)C
inactive: 1 nM -3.07% | 8.33 nM -6.83% | 100 nM -10.5% | 833.33 nM -13.9% | 10000 nM -12.3%

OC[C@H]1O[C@H](O[C@H]2O[C@H](CO)[C@@H](O)[C@H](O)[C@H]2O)[C@H](O)[C@@H](O)[C@@H]1O [cabaletta]
inactive: 1 nM 1.34% | 8.33 nM 3.4% | 100 nM 5.33% | 833.33 nM 3.33% | 10000 nM 0.76%
